Source: PubChem BioAssay
EBV LMP1 NFkB: EBV LMP1-driven NF-kappaB luciferase reporter inhibitors, primary screen, cell-based, luminescence, single point | 0.69% of 350,000 active | inhibition, % at 12.5 µM | LMP1-induced NF-kappaB luciferase reporter cells; in the data active means inhibition above about 41%; inconclusive means no clear call, values can overlap the other calls
TROY NFkB inh: inhibitors of TROY-driven NF-kB signaling, primary screen, Q293 LMP1-TROYcd cells, NF-kB luciferase, uHTS; Q293 LMP1-TROYcd NF-kB luciferase reporter, 4 h; inhibition, % at 10 µM; 0.98% of 360,000 active;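 active means compounds whose plate-normalised and pattern-corrected inhibition of the luciferase reporter signal at the single screening dose is 50% or more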
TRPM1 prom inh: inhibitors of MITF-dependent TRPM1 promoter reporter, primary screen, cell-based, SK-MEL-5, single point, luciferase | SK-MEL-5 TRPM1 promoter luciferase, 24 h | inhibition, % at 12.5 µM | 0.83% of 330,000 active;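 active means mean inhibition across replicates of 60% or more, whatever share of single replicates reaches that level; inconclusive means some that reach 60%, reason not given; inactive means mean inhibition across replicates below 60%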
TWEAK-Fn14 inh: inhibitors of TWEAK-Fn14 signaling, primary screen, luciferase reporter cells, uHTS; TWEAK-stimulated Fn14 reporter cells, luciferase luminescence, 8 h; inhibition, % at 10 µM; 2% of 360,000 active; AID 1159606, 2016; in the data active means inhibition above about 50%
Shn3 inh set2: reduction of Shn3 3'UTR firefly luciferase signal, primary screen, Schnurri-3 inhibitor project, cell-based, Clone20 osteoblasts, set 2 | Clone20 osteoblast Shn3 3'UTR firefly luciferase, 24 h | inhibition, % at 12.5 µM | AID 588674, 2011 | 0.52% of 360,000 active;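 active means mean inhibition of at least 75% with every replicate also reaching 75%; inconclusive means mean inhibition at least 75% but some replicate below; inactive means mean inhibition below 75%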
HIF-2a inh: HIF-2a reporter inhibitors, primary screen, luminescence, 786-0 RCC cells. AID 624352, 2012. 786-0 RCC cells HIF-2a reporter, luciferase luminescence, overnight. 0.72% of 360,000 active. inhibition, % at 18.8 µM;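 active means inhibition of the luminescence signal of 40% or more relative to plate controls, in a single-dose primary screen at 18.75 µM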
Mdm2 MdmX conf: retested Mdm2-MdmX interaction blockers, confirmation, cell-based, luminescence, single concentration, set 2; shares compounds with HIF-2a inh; SaOS-2 split-luciferase Mdm2/MdmX complementation; inhibition, % at 8 µM; 99% of 740 active; AID 504601, 2011;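 active means mean inhibition of the luminescence signal across two replicates at or above 26 percent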
Target sequence (O15151 whole entry, looked up): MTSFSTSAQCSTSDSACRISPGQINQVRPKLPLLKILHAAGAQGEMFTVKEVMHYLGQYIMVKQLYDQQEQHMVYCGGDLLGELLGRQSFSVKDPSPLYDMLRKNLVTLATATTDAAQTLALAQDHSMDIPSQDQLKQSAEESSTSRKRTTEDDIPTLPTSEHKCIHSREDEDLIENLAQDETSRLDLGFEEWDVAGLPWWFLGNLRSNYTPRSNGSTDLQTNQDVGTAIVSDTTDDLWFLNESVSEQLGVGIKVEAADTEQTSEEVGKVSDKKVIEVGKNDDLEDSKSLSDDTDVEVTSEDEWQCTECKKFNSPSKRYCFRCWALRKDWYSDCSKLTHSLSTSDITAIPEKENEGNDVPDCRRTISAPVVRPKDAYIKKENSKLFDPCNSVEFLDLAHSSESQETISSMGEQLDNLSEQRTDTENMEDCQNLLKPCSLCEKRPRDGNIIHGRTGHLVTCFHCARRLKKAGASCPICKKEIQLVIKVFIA
Target sequence (Q00987 whole entry, looked up): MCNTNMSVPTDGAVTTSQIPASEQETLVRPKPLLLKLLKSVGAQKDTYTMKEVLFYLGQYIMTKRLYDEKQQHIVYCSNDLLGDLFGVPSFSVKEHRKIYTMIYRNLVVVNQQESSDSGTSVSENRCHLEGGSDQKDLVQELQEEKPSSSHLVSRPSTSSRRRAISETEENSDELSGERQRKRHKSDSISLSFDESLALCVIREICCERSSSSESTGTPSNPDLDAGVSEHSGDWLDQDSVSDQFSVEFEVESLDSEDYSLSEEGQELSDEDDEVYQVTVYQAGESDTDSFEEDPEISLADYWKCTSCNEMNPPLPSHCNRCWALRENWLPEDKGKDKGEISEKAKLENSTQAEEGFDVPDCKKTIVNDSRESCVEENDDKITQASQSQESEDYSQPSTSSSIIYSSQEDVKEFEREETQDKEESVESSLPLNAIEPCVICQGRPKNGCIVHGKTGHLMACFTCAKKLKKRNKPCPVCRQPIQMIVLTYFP
HIF-2a conf: HIF-2a reporter inhibitor retest, confirmation, luminescence, 786-0 RCC cells; HIF-2a luciferase reporter luminescence, overnight; shares compounds with HIF-2a inh; 56% of 1,800 active; inhibition, % at 18.8 µM;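 active means mean inhibition across four replicates of at least 40 percent at the single tested concentration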
HIF-1a cs: HIF-1a luciferase reporter signal reduction – MiaPaCa-2 cells, single concentration, counter-screen for HIF-2a inhibitor project, confirmation; inhibition, % at 18.8 µM; MiaPaCa-2 HIF-1a luciferase reporter, desferoxamine, overnight; shares compounds with HIF-2a inh; AID 651589, 2012; 72% of 1,800 active;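 active means mean inhibition of the reporter signal across four replicates at the single tested dose of 50% or more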
Numbers stand for hits; – = inactive; ? = inconclusive; · = not tested or not shown. An excerpt weighted towards active compounds, which were near 3.4% of everything screened.

SMILES	EBV LMP1 NFkB	TROY NFkB inh	TRPM1 prom inh	TWEAK-Fn14 inh	Shn3 inh set2	HIF-2a inh	HIF-2a conf	HIF-1a cs	others
CC(C)NC(=O)c1c(O)c2cccc3c2n(c1=O)CCC3	–	–	–	–	–	–	·	·
CCn1c(COc2cccc3ccccc23)nnc1SCC(=O)OC1CCCCC1	–	–	–	–	–	58	–	–
COc1cccc(NC(=O)C2(C)CCN2C(=O)Cc2ccc(C(C)C)cc2)c1 (stereo not drawn)	·	–	·	–	–	–	·	·
Cc1cccc(NCc2ccc(O)c3ncccc23)c1	–	–	–	–	–	–	·	·
Cc1cccn2c(=O)c3cc(C(=O)NCCc4ccccc4)c(=N)n(Cc4ccco4)c3nc12	–	–	–	101.1	–	93.2	–	83.2	Mdm2 MdmX conf=29.0
COCCCNC(=O)COc1cc2c(c3oc(=O)c(C)c(C)c13)CCC(C)(C)O2	–	–	–	–	–	–	·	·
Cn1c(CNc2ccc(Cl)cc2)nc2ccccc21	–	–	–	–	–	–	·	·
O=C(O)CSc1ncnc2sc(-c3ccccc3)cc12	–	–	–	–	–	–	·	·
CC(C)(C)C(=O)Cn1ncc(N2CCOCC2)c(Br)c1=O	–	–	–	–	–	–	·	·
COc1ccc(OC)c(S(=O)(=O)ON2C(=O)c3ccccc3C2=O)c1	–	–	–	–	–	57	60	–
CS(=O)(=O)Nc1cccc(NC(=O)C2Cc3c(-c4ccccc4)ccnc3O2)c1 (stereo not drawn)	·	–	·	–	–	47	–	85
O=Cc1nccc2ccccc12	–	–	–	–	–	–	·	·
N/C(=C\C(=O)c1cc(Cl)ccc1O)C(Cl)(Cl)Cl	–	–	–	67	–	–	·	·	Mdm2 MdmX conf=103
O=C(O)c1ccc(N/N=C/c2cccc(C(F)(F)F)c2)cc1	–	–	–	–	–	–	·	·
Cc1c(NC(=O)CSc2nnc3c4ccccc4n(CCc4ccccc4)c3n2)c(=O)n(-c2ccccc2)n1C	–	–	–	–	–	–	·	·	Mdm2 MdmX conf=101.0
CCc1ccc(OCC(=O)Nc2ccc(-c3nc4ccccc4o3)c(O)c2)cc1	–	–	–	–	–	–	·	·
CCn1c(C)nc2cc(-c3nc4n(n3)Cc3ccccc3-4)ccc21	86.4	·	97.5	105.3	97.3	91.2	·	·	Mdm2 MdmX conf=100.5
S=C(c1cn(CCOc2ccccc2)c2ccccc12)N1CCCC1	–	–	–	–	–	–	·	·
O=C(COC(=O)c1ccc(OC(F)F)cc1)NCCCN1CCCC1=O	–	–	–	–	–	–	·	·
CCCCC(=O)NC(c1ccc(Cl)cc1Cl)c1ccc2cccnc2c1O (stereo not drawn)	69	–	–	–	93	–	·	·	Mdm2 MdmX conf=85
NC(=O)c1ccc(Cl)c2ccccc12	–	–	–	–	–	58	–	–
O=C(NC1CC2CCCC(C1)N2S(=O)(=O)c1ccccc1)c1ccco1 (stereo not drawn)	–	–	–	–	–	–	·	·
CCN(CC)CCNC(=O)c1cc(-c2cccnc2)nc2ccc(S(=O)(=O)N3CCC(C)CC3)cc12	–	–	88	–	–	64	–	100	Mdm2 MdmX conf=102
Nc1ccccc1C#CC(=O)c1ccccc1	–	–	93	95	99	89	57	105	Mdm2 MdmX conf=103
